TRHR agonist – qHTS for Small Molecule Agonists and Allosteric Enhancers of Human TRH Receptor: Primary Screen for Agonists; TRHR cells, calcium flux fluo-8, FDSS agonist mode; activation, % at 2 µM; actives 0.18% (n = 360,000); in the data active means activation above about 30%; further: 0% is about no effect
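Read-out: compound-evoked intracellular calcium rise in TRHR cells, fluo-8 dye, kinetic FDSS fluorescence at 1 s/cycle following a 10-cycle baseline. Cells cultured overnight before dye loading (30 min–1.5 h, RT).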
TRPML1 agonist – qHTS for Agonists of the Human Mucolipin Transient Receptor Potential 1 (TRPML1) | TRPML1-expressing cells, Ca2+ dye fluorescence, FDSS | actives 0.12% (n = 410,000) | activation, % (test concentration not listed) | Mucolipin-1 (Homo sapiens), Q9GZU1; in the data active means activation above about 50%; inconclusive means mostly about 30% to 49%; further: 0% is about no effect
Target sequence (Q9GZU1 whole entry, looked up): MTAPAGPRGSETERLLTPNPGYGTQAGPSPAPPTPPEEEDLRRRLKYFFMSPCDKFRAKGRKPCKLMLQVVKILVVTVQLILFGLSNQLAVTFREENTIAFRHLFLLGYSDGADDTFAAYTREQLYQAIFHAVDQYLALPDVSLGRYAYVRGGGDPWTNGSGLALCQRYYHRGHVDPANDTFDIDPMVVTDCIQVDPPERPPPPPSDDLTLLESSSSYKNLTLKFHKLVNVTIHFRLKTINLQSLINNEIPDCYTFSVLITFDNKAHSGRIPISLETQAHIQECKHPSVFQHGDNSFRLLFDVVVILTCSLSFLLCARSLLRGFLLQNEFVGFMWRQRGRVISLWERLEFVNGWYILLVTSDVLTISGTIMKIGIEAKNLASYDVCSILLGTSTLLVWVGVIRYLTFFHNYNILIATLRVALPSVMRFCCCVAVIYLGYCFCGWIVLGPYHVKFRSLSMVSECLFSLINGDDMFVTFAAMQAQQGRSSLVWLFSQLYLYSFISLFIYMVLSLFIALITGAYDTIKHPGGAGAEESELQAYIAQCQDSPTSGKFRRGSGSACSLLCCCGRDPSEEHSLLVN
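Agonist activity was taken from a 110 s kinetic Ca2+ dye read on the FDSS after pinning compounds onto TRPML1-DL cells. The cells were seeded at 1,500/well with Tet inducer, incubated about 16 h, then dye-loaded at room temperature.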
TRPML1 inh – qHTS for Inhibitors of the Human Mucolipin Transient Receptor Potential 1 (TRPML1); Mucolipin-1 (Homo sapiens), Q9GZU1; TRPML1-inducible cells, Ca2+ dye fluorescence, FDSS; active compounds read low; inhibition of EC80 agonist-evoked calcium signal; activity change, negative = inhibition, % (test concentration not listed); actives 0.02% (n = 390,000); in the data active means activity change below about -50%; inconclusive means between about -30% and that limit;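 further: stimulus is agonist 54-4 at its EC80 concentration; on the % scale 0 is the no-effect control and ±100 the full control effect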
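Calcium fluorescence in TRPML1-DL cells induced overnight with Tet: a 110 s read after compound pin addition, then a 110 s antagonist read after challenge with 54-4 at 4 uM final (EC80).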
TRHR enhancer – qHTS for Small Molecule Agonists and Allosteric Enhancers of Human TRH Receptor: Primary Screen for Enhancers | actives 0.66% (n = 360,000) | TRHR cells, fluo-8 calcium fluorescence, EC20 TRH enhancement | enhancement, % at 2 µM | Thyrotropin-releasing hormone receptor (Homo sapiens), P34981; in the data active means enhancement above about 30%; further: 0% is about no effect
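TRHR-expressing cells loaded with fluo-8 calcium dye were read kinetically (ex 480/em 530) during compound addition, then stimulated with an EC20 of TRH (10 nM final). Enhancement of the Gq-mediated intracellular calcium response was scored.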
TSG101-PTAP inh – qHTS Assay for Iinhibitors of HIV-1 Budding by Blocking the Interaction of PTAP/TSG101; Tumor susceptibility gene 101 protein (Homo sapiens), Q99816; 340,000 tested, under 10 active; Fluorescence polarization, FITC-PTAP peptide / Tsg101 binding; Potency, µM (highest dose often 115 µM), without a hit: top-dose activity change, negative = inhibition, actives largely listed as inhibitors; active means well fitted inhibition curve with a large enough effect in the main read-out, with a control signal flat, not every such curve was filed as active; inconclusive means small, poorly fitted or top-dose-only effect, or effect the other way, or a change in a side signal; inactive means no such curve, though single readings can be large or run the other way; further: potency means the concentration at half of the fitted maximal effect; % of control where 0% means no effect
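FP read-out: FITC-PTAP peptide, 50 nM final, binding Tsg101 binding domain, 10 uM final; 20 min, r.t.; 10 mM HEPES pH 7.5, 0.15 M NaCl, 0.01% Tween 20, 3 mM EDTA, 0.1 mM TCEP.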
Active calls of the source: *; ? = inconclusive; · = no result shown; ! = not confirmed by another sample. An excerpt weighted towards active compounds, which were near 0.81% of everything screened.

SMILES	TRHR agonist	TRPML1 agonist	TRPML1 inh	TRHR enhancer	TSG101-PTAP inh
CC(C)C[C@H]1CN=C(Nc2ccccc2)N1CCc1cccc(F)c1	·	80*	9	·	-3%
Cc1cc(=O)oc2c(CN3CCCCC3)c(O)c(Cl)cc12	-1	-2	-7	19	-6%
Cn1c2cc(C#N)sc2c2cnn(Cc3ccccc3F)c(=O)c21	0	·	·	5	·
CC(=O)c1ccc(S(=O)(=O)N2CCN(c3nc(-c4ccccc4)nc4ccccc34)CC2)cc1	·	0	·	·	·
CN1/C(=C\C(=S)NC(=O)c2cccc(Br)c2)C(C)(C)c2ccccc21	0	1	36	-4	-2%
O=C1/C(=C\c2cc(Cl)c(O)c(Cl)c2)SC(=S)N1Cc1ccccc1	188*	109*	-11	3	?
O=S(=O)(c1ccc(Cl)cc1)c1nc(-c2cccc(Br)c2)oc1NCc1ccccc1	1	0	30	31*	·
COc1cc(C2c3c(oc4cc(C)c(C)cc4c3=O)C(=O)N2CCCN2CCOCC2)ccc1O (configuration not stated)	0	0	-8	5	·
COc1ccc(CCNC(=O)CSc2nc(O)c(CCC(C)C)c(=O)[nH]2)cc1OC	0	1	9	2	-6%
COC(=O)c1cc(Nc2cc(C)c3ccc(O)cc3n2)cc(C(=O)OC)c1	1	1	-6	32*	-7%
CCCCN(C(=O)c1ccc(S(=O)(=O)N(C)C)cc1)c1ccccc1	0	81*	-12	-8	-4%
COc1ccccc1N1CCN(C(=O)c2cnn(-c3cccc(Cl)c3)c2C2CCN(C(=O)OC(C)(C)C)CC2)CC1	0	67*	-12	-3	·
CCOC(=O)C(NCCc1ccccc1)(NC(=O)CC)C(F)(F)F (configuration not stated)	0	0	5	-9	2%
CCOC(=O)c1c(C)[nH]sc1=S	-3	1	-4	33*	-1%
CC[N+]1(CC(=O)c2ccc(OC)cc2)CCCCC1	·	0	·	·	·
Cc1ccc([N+](=O)[O-])cc1-c1ccc(/C=C(\C#N)c2[nH]nc(N)c2C#N)o1	0	1	10	-5	-3%
Cc1cccnc1NC(=O)CCNS(=O)(=O)c1ccc2c(c1)c(=O)n(C)c(=O)n2C	0	1	-1	35*	0%
CCCN1CCN(c2ncnc3scc(C4COc5ccccc5O4)c23)CC1 (configuration not stated)	-1	1	35	36*	3%
CN(C)CCCCCCNc1nccc(N2CCN(C)CC2)n1	·	0	·	·	·
COc1nc(N2CCOCC2)nc(C)c1[N+](=O)[O-]	0	0	-18	3	-5%
Cc1c(Cl)c([N+](=O)[O-])nn1CCCC(=O)Nc1cccc(Cl)c1Cl	0	0	-1	-3	0%
COC(=O)C(CC(C)C)Oc1ccc2c(C)cc(=O)oc2c1 (configuration not stated)	-1	0	10	36*	-6%
O=C(/C=C/c1ccccc1)CC(O)(c1ccccc1)C(F)(F)C(F)F (configuration not stated)	0	59*	-6	6	-9%
CC(C)N1CN=C(Nc2nc3ccccc3o2)NC1	0	-1	-3	31*	-2%
COc1cccc(NC(=O)c2cccc(N3C(=O)C4CCC(C)CC4C3=O)c2)c1 (configuration not stated)	0	0	26	5	-3%
SMILES	TRHR agonist	TRPML1 agonist	TRPML1 inh	TRHR enhancer	TSG101-PTAP inh
O=C(NCc1ccccc1Cl)c1ccc(CS(=O)(=O)c2ccc(Br)cc2)o1	0	11	0	40*	·
CCC/C(=N\NC(=O)c1csc(C)c1C)c1cccs1	0	1	-13	35*	-14%
CN(C)CCCN(C(=O)c1cccc(N2C(=O)CCC2=O)c1)c1nc2cc3c(cc2s1)OCO3	0	·	·	32*	0%
Cc1cccc(C2NC(=O)c3c(sc4c3CCN(C)C4)N2)c1O (configuration not stated)	-1	2	2	47*	·
O=C(c1c(F)c(F)c(F)c(F)c1F)N1CCN(c2cccc(C(F)(F)F)c2)CC1	0	4	41	31*	-2%
COc1ccccc1NC(=O)c1ccc(-c2nn(C)c(=O)c3ccccc23)cc1	-2	2	1	-11	-5%
Cc1cc(N(C)C)ccc1/C=C/c1ccnc2ccccc12	·	17	·	·	·
Cc1cc2oc(C(=O)Nc3cccc(-c4nc5ccccc5o4)c3)c(C)c2cc1Cl	-1	-1	-15	33*	·
N#Cc1nc(Nc2ccc(F)cc2)nc(NC2CCCC2)n1	-1	·	·	4	·
CCOC(=O)CCCCNCc1ccccc1	0	0	-17	30*	-4%
CCO[C@H]1OC(C(=O)N2CCN(Cc3ccc4c(c3)OCO4)CC2)=C[C@@H](C2CCCCC2)[C@@H]1CCCO	-1	-1	-4	38*	·
Cc1cnnc2ccccc12	·	0	·	·	·
NC(=O)C1(c2ccccc2)CCCN1C(=O)c1ccccc1Br (configuration not stated)	0	4	-20	36*	-1%
CC(C)CN(C(=O)c1cccc([N+](=O)[O-])c1)c1c(N)n(CC(C)C)c(=O)[nH]c1=O	-2	0	-2	33*	1%
COc1ccc(NC(=O)Nc2cnccn2)cc1	-1	1	1	-2	-2%
Cc1cc(C)cc(NC(=O)Cc2csc(COc3cccc(C)c3)n2)c1	0	2	0	38*	·
CC(C)(C)c1ccc(CN(Cc2ccccc2)C(c2ccccn2)c2nnnn2C(C)(C)C)cc1 (configuration not stated)	0	56*	3	-1	-1%
COc1ccc(-c2oc3ccccc3c2C#CC(C)(C)O)cc1	0	1	20	31*	-1%
COc1ccccc1NC(=O)CN(c1ccccc1C)S(C)(=O)=O	0	0	12	-2	1%
N/C(Cn1nnc(-c2ccccc2)n1)=N\O	0	0	-14	-7	0%
Cc1nnsc1C(=O)N/N=C/c1ccccc1	-1	-1	-4	5	-2%
CCOC(=O)C(NC(=O)Nc1ccc(F)cc1F)(Oc1ccccc1)C(F)(F)F (configuration not stated)	-2	0	3	31*	-1%

Bioassay records deposited in PubChem by National Center for Advancing Translational Sciences (NCATS).
